Assay results reported in the supplement of paper PMC12645437, “Orthogonal IMiD-Degron Pairs Induce Selective Protein Degradation in Cells” (ACS Chemical Biology, 2025).
In all, about 8,300 sequences were measured (“log2 fold change of degron read counts, EGFP-low vs EGFP+ sorted cells (limma voom), compound-induced degradation”: median about -1.1, highest 2% from about 3.2 on). The full list was thinned out, with the highest values kept by preference.

T1: CRBN, Q96SW2
T1 chain: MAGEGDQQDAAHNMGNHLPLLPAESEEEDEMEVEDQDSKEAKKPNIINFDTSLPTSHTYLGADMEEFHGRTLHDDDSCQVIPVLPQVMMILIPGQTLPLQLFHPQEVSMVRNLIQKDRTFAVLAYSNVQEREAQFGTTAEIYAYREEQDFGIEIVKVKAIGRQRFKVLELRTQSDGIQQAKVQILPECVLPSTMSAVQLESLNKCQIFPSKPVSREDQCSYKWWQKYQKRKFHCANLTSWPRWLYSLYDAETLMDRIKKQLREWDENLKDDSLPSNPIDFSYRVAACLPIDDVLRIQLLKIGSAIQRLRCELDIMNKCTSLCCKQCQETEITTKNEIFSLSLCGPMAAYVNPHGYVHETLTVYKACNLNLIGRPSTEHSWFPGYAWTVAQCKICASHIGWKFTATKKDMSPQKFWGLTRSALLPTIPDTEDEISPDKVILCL


Target: T1, CRBN, Q96SW2
Test: log2 fold change of degron read counts, EGFP-low vs EGFP+ sorted cells (limma voom), compound-induced degradation; higher = more compound-induced degradation of the degron-EGFP fusion; degrons are variants of IKZF1/3 zinc finger 2; compound dose not given here
Conditions: Jurkat, 18 h
[1] = compound: compound 19 (5-tert-butyl-thalidomide)
[2] = compound: compound 22 (5-morpholino-thalidomide)
[3] = compound: compound 33 (diphenyl IMiD analogue)
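Further: pooled lentiviral library of zinc finger degron-EGFP fusions in mCherry-positive Jurkat cells, FACS-sorted after compound exposure, with degron abundance counted by next-generation sequencing.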

Row | Sequence | log2 fold change of degron read counts [1] | log2 fold change of degron read counts [2] | log2 fold change of degron read counts [3] | log2 fold change of degron read counts (compound: thalidomide)
1 | FACNQCGHQFTQKGNLLRHIKL [46F_47A_49N_50Q_52G_53H_54Q_55F_67L_, Q9UKT9] | -2.48 | -3.06 | -3.27 | -2.92
2 | FRCNVCGAQFTQKGNLLRHIKL [46F_47R_49N_50V_52G_53A_54Q_55F_67L_, Q9UKT9] | -1.54 | -1.19 | -0.656 | -0.561
3 | FNCPICGHYFTQKGNLLRHIKL [46F_47N_49P_50I_52G_53H_54Y_55F_67L_, Q9UKT9] | -1.6 | -1.7 | -1.47 | -1.44
4 | FFCSVCGHKFTQKGNLLRHIKL [46F_47F_49S_50V_52G_53H_54K_55F_67L_, Q9UKT9] | -1.05 | -2.36 | -2.5 | -2.6
5 | FCCSVCGHVFTQKGNLLRHIKL [46F_47C_49S_50V_52G_53H_54V_55F_67L_, Q9UKT9] | -1.81 | -2.39 | -2.47 | -2.11
6 | FFCPICGASFTQKGNLLRHIKL [46F_47F_49P_50I_52G_53A_54S_55F_67L_, Q9UKT9] | 3.26 | 3.18 | 2.18 | 1.74
7 | FTCPICGASFTQKGNLLRHIKL [46F_47T_49P_50I_52G_53A_54S_55F_67L_, Q9UKT9] | 2.17 | 3.02 | 2.88 | 3.23
8 | FGCPICGASFTQKGNLLRHIKL [46F_47G_49P_50I_52G_53A_54S_55F_67L_, Q9UKT9] | 3.27 | 2.28 | 2.49 | 1.31
9 | FHCPICGASFTQKGNLLRHIKL [46F_47H_49P_50I_52G_53A_54S_55F_67L_, Q9UKT9] | 2.77 | 2.54 | 2.08 | 0.926
10 | FFCNICGASFTQKGNLLRHIKL [46F_47F_49N_50I_52G_53A_54S_55F_67L_, Q9UKT9] | 2.16 | 2.55 | 1.2 | -0.157
11 | FICDICGARFTQKGNLLRHIKL [46F_47I_49D_50I_52G_53A_54R_55F_67L_, Q9UKT9] | -0.557 | 1.75 | 0.63 | 1.41
12 | FGCNVCGAWFTQKGNLLRHIKL [46F_47G_49N_50V_52G_53A_54W_55F_67L_, Q9UKT9] | -1.56 | -2 | -0.753 | -1.74
13 | FFCDICGAYFTQKGNLLRHIKL [46F_47F_49D_50I_52G_53A_54Y_55F_67L_, Q9UKT9] | 2.55 | 1.36 | -0.119 | -1.9
14 | FACPICGAGFTQKGNLLRHIKL [46F_47A_49P_50I_52G_53A_54G_55F_67L_, Q9UKT9] | 3.61 | 1.67 | 0.663 | 0.803
15 | FKCPICGAGFTQKGNLLRHIKL [46F_47K_49P_50I_52G_53A_54G_55F_67L_, Q9UKT9] | 2.08 | -0.359 | -0.702 | 0.6
16 | FTCPICGAGFTQKGNLLRHIKL [46F_47T_49P_50I_52G_53A_54G_55F_67L_, Q9UKT9] | 1.55 | 2.19 | 2.35 | 2.4
17 | FDCPICGAGFTQKGNLLRHIKL [46F_47D_49P_50I_52G_53A_54G_55F_67L_, Q9UKT9] | 2.33 | -0.146 | 0.564 | 1.11
18 | FRCPICGAGFTQKGNLLRHIKL [46F_47R_49P_50I_52G_53A_54G_55F_67L_, Q9UKT9] | 2.23 | 1.8 | 2.28 | 1.55
19 | FVCPICGAGFTQKGNLLRHIKL [46F_47V_49P_50I_52G_53A_54G_55F_67L_, Q9UKT9] | 1.09 | 3.08 | 2.04 | 2.98
20 | FGCPICGAGFTQKGNLLRHIKL [46F_47G_49P_50I_52G_53A_54G_55F_67L_, Q9UKT9] | 3.28 | 1.32 | 2.32 | 0.446
21 | FSCPICGAGFTQKGNLLRHIKL [46F_47S_49P_50I_52G_53A_54G_55F_67L_, Q9UKT9] | 2.83 | 1.27 | 1.76 | 0.755
22 | FQCPICGAGFTQKGNLLRHIKL [46F_47Q_49P_50I_52G_53A_54G_55F_67L_, Q9UKT9] | 2.39 | 2.05 | 1.77 | 3.69
23 | FLCPICGAGFTQKGNLLRHIKL [46F_47L_49P_50I_52G_53A_54G_55F_67L_, Q9UKT9] | 1.86 | 0.187 | 1.6 | 1.01
24 | FYCPICGAGFTQKGNLLRHIKL [46F_47Y_49P_50I_52G_53A_54G_55F_67L_, Q9UKT9] | 2.99 | 2.02 | 2.1 | -0.123
25 | FWCPICGAGFTQKGNLLRHIKL [46F_47W_49P_50I_52G_53A_54G_55F_67L_, Q9UKT9] | 3.3 | 2.73 | 1.87 | 0.518
